PLK1 PBD inh: qHTS for Inhibitors of PLK1-PDB (polo-like kinase 1 - polo-box domain): Primary Screen. Serine/threonine-protein kinase PLK1 (Homo sapiens), P53350. Plk1 PBD binding of FITC phosphopeptide, fluorescence polarization. Potency, µM, inactives show max response, negative = inhibition, most hits filed as inhibitors. hit rate 2.8% among 360,000. AID 720504, 2013; note: potency is the fitted concentration of half-maximal effect; series mostly up to about 57 µM; % is set by controls: 0 for no effect and ±100 for the full control effect; nearly all actives have a fitted effect of over 65% in size
BAZ2B inh: qHTS Assay for Inhibitors of BAZ2B | hit rate 4.4% among 360,000 | Bromodomain adjacent to zinc finger domain protein 2B (Homo sapiens), Q9UIF8 | Potency, µM (titrated, usually from 114 µM), for the others: at the top dose activity change, negative = inhibition, most hits filed as inhibitors | AlphaScreen BAZ2B-H3K14Ac peptide displacement; note: potency is the fitted concentration of half-maximal effect; % is set by controls: 0 for no effect and ±100 for the full control effect; nearly all actives have a fitted effect of over 60% in size
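BAZ2B (50 nM) with biotin-H3(5-23)K14Ac peptide (50 nM) in PBS pH 7.4, 0.01% Tween-20, preformed 30 min, then compound 30 min at room temperature; top concentration 110uM. AlphaScreen streptavidin donor/nickel chelate acceptor beads (10 ug/mL final), 20 min dark, signal read.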
PI5P4Ka inh: qHTS for Inhibitors of phosphatidylinositol 5-phosphate 4-kinase (PI5P4K); hit rate 1.2% among 330,000; Phosphatidylinositol 5-phosphate 4-kinase type-2 alpha (Homo sapiens), P48426; max response, %; AID 652105, 2013; PI5P4Kalpha enzyme, ADP-Glo luminescence, 60 min; stronger effect = lower value; active = max response of -50% or lower; inconclusive = between -30% and -50%; inactive = -30% or higher; note: value at the top dose of about 77 µM; % is set by controls: 0 for no effect and ±100 for the full control effect
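Enzyme plus substrate dispensed, test compounds pinned in, then ATP (5 microM final) added. After 60 min at RT, ADP-Glo reagent 1 for 45 min and reagent 2 for 30 min preceded luminescence imaging.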
HP1b chromo inh: HTS for Inhibitors of HP1-beta Chromodomain Interactions with Methylated Histone Tails; hit rate 0.56% among 390,000; Chromobox protein homolog 1 (Homo sapiens), P83916; AID 540317, 2011; Potency, µM (doses to about 114 µM), for inactives: at the top dose activity change, negative = inhibition, usual class: inhibitors; AlphaScreen HP1-beta / biotin-H3K9me3 peptide binding; note: potency is the fitted concentration of half-maximal effect; nearly all actives have a fitted effect of over 70% in size
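HP1-beta protein (50 nM final) preincubated 30 min at room temperature with biotinylated H3(1-18)K9me3 peptide (50 nM) in PBS pH 7.4, 0.01% Tween-20, then compound added for 30 min. AlphaScreen streptavidin donor/nickel chelate acceptor beads (10 ug/mL final), 30 min dark, luminescence read.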
JMJD2A Tudor: qHTS Assay for Inhibitors of JMJD2A-Tudor Domain. Lysine-specific demethylase 4A (Homo sapiens), O75164. AlphaScreen JMJD2A-Tudor / H3K4me3 peptide binding. Potency, µM (highest dose often 114 µM), inactives show at the top dose activity change, negative = inhibition, actives largely listed as inhibitors. hit rate 4.4% among 390,000. AID 504339, 2011; note: potency is the fitted concentration of half-maximal effect; % is set by controls: 0 for no effect and ±100 for the full control effect; nearly all actives have a fitted effect of over 50% in size
Target sequence (O75164 whole entry, looked up, the tested form may be a part): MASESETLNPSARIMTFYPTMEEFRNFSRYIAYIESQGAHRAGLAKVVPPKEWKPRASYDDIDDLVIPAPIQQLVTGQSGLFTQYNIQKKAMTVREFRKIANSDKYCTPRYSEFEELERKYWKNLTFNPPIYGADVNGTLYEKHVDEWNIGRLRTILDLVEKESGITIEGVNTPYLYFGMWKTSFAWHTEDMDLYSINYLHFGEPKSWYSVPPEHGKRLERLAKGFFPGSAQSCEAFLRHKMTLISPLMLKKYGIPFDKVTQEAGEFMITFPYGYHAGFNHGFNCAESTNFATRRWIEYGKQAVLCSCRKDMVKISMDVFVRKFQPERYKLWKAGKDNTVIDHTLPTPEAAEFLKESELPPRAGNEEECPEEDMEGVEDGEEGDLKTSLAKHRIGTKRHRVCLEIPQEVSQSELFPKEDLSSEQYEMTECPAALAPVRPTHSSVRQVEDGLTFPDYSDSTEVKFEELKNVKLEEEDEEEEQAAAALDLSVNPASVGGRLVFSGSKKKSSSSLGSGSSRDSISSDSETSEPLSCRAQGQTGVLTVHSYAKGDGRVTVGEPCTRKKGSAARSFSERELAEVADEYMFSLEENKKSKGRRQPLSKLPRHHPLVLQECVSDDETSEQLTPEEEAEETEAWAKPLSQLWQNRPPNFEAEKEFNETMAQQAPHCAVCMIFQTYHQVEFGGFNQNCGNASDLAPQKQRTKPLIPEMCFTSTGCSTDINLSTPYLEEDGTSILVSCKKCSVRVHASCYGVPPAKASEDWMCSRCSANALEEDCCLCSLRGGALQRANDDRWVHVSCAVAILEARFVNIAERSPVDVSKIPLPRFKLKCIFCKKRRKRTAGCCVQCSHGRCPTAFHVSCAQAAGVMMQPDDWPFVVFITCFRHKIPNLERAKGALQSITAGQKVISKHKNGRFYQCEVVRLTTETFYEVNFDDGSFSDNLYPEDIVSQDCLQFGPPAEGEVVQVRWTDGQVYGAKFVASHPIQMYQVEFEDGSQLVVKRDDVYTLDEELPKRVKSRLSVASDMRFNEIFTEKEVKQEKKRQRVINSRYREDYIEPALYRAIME
G9a block: qHTS Assay for Inhibitors of Histone Lysine Methyltransferase G9a; Histone-lysine N-methyltransferase EHMT2 (Homo sapiens), Q96KQ7; G9a H3K9 monomethylation, AlphaScreen, 2 h; Potency, µM (highest dose often 102 µM), without a hit: top-dose activity, negative = inhibition, most hits filed as inhibitors; hit rate 8.8% among 350,000; AID 504332, 2011; note: potency is the fitted concentration of half-maximal effect; % is set by controls: 0 for no effect and ±100 for the full control effect; nearly all actives have a fitted effect of over 75% in size
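G9a (20 nM) preincubated 15 min RT with compounds, then 500 nM biotinylated H3K9 peptide and 20 uM SAM added; 2 h RT reaction. Monomethyl-H3K9 product detected by AlphaScreen with anti-H3K9me1 antibody, streptavidin donor and anti-rabbit IgG acceptor beads.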
* = called active by the depositor; ? = inconclusive; . = no result shown; [ ] = remark or other dose. Hits are enriched below; roughly 12% of the tested compounds scored in any of these assays. Unless noted, calls come from the whole dose curve; as a rule, active = well fitted curve in the direction sought with a large enough effect; inconclusive = small, poorly fitted or top-dose-only effect, or another doubt; inactive = no such curve, though single readings can be large; an effect the other way counts as inactive or inconclusive.

SMILES	PLK1 PBD inh	BAZ2B inh	PI5P4Ka inh	HP1b chromo inh	JMJD2A Tudor	G9a block
OCCN(CCO)c1ccc2ccccc2c1	-2%	-25%	1	11%	-28%	?
CCOc1ccc(/C=C/C(=O)Nc2sc3c(c2C(=O)OC)CCC3)cc1	.	2%	.	25%	-3%	-42%[59 µM]
CCOC(=O)C1(Cc2cccc(OC)c2)CCCN(Cc2nccn2CC)C1 (stereo not drawn)	-16%	-24%	0	12%	-21%	-4%
Cc1ccc(NC(=O)C(=O)NCC(c2cccnc2)N2CCc3ccccc3C2)cc1 (stereo not drawn)	.	-14%	.	18%	-21%	-28%[59 µM]
CCn1c2ccc(C)cc2c2n[nH]c(=S)nc21	?	-36%	1	28%	-30%	7.1µM*
O=C(N1CCN(c2ncccn2)CC1)C12CC3CC(CC(C3)C1)C2	-14%	.	3	19%	-15%	.
C#CCOCCOCCOCCNc1nc(N2CCN(C(=O)CCCCCCCCCCNC(=O)[C@@H](CCSC)n3cc(CCO)nn3)CC2)nc(N2CCN(C(=O)CCCCCCCCCCNC(=O)[C@H](CCCN=C(N)N)n3cc(C[C@@H](C)CC)nn3)CC2)n1	15%	50µM*	-79*	-32%	45µM*	-15%[2.33 µM]
Cc1cc(=O)[nH]c(SCC(=O)Nc2nnc(SCc3ccccc3)s2)n1	24µM*	-39%	-9	-6%	-11%[11.4 µM]	-6%
CN(Cc1ccc(Cl)cc1Cl)C(=O)CN1C(=O)NC2(CCCC2)C1=O	-5%	-2%	2	39%	-2%	35µM*
CCCCn1c(N)c(N(CC)C(=O)c2cccs2)c(=O)[nH]c1=O	-5%	.	7	29%	-10%	.
CCOCCCNC(=O)Cn1cnc2c(cnn2-c2ccc(C)c(C)c2)c1=O	0%	-4%	1	44%	-16%	.
C[C@H](NC(=O)C1CCN(S(=O)(=O)c2ccccc2)CC1)C(=O)NCc1ccncc1	4%	.	5	.	.	.
CSCCC(NS(=O)(=O)c1ccccc1)C(=O)Nc1nccs1 (stereo not drawn)	?	4%	-14	18%	-21%	8.9µM*
O=C1CN(C(=O)c2ccc(Br)o2)C(c2ccccc2)c2cc(Cl)ccc2N1 (stereo not drawn)	1%	?	-3	-5%	-34%	56µM*
Cc1nn(-c2ccccc2)c2nc(-c3ccncc3)cc(C(=O)NCc3ccco3)c12	30µM*	-1%	?	-12%	?	50µM*
CN1CCN(/N=C/c2c3ccccc3c(Cl)c3ccccc23)CC1	-4%	20µM*	28	?	40µM*	35µM*
CN(CCCC(=O)Nc1ccc(Br)cc1F)S(=O)(=O)c1ccccc1	-23%	0%	-2	18%	1%	35µM*
CCOC(=O)c1c(-c2ccccc2)oc2ccc(O)c(CN3CCOCC3)c12	12µM*	5%	-26	25%	-22%[11.4 µM]	-5%[59 µM]
Cc1cccc(CNC(=O)c2cnc3sc(N4CCCCCC4)nn3c2=O)c1	.	-8%	.	-6%	?	20%[59 µM]
CC(C)Oc1cccc(C(=O)C2CCCN(C(=O)CCc3cnn(C)c3)C2)c1 (stereo not drawn)	-2%	0%	7	33%	-13%	90%
Cc1ccc2nc(/C(C#N)=C/c3ccc(-c4cccc([N+](=O)[O-])c4)o3)[nH]c2c1	-15%	?	-2	-29%	?	7.9µM*
COC(=O)c1ccccc1S(=O)(=O)N1CCC(C(=O)NCc2ccco2)CC1	-12%	6%	-2	16%	-13%	12%[12.7 µM]
O=C(c1cccc(NS(=O)(=O)c2ccc(F)c(F)c2)c1)N1CCN(C(c2ccccc2)c2ccccc2)CC1	-22%	-5%	4	15%	-34%[57.1 µM]	50µM*
CC1(C)CC(=O)C(CC2C(=O)CC(C)(C)CC2=O)C(=O)C1	-21%	-3%	4	28%	-9%	22µM*
O=C(CNS(=O)(=O)c1cccs1)NCCc1ccc(Cl)cc1	0%	1%	-2	26%	6%	-9%
SMILES	PLK1 PBD inh	BAZ2B inh	PI5P4Ka inh	HP1b chromo inh	JMJD2A Tudor	G9a block
O=C(Nc1ccccc1OCc1ccccc1)c1ccccc1Br	-6%	-5%	8	127%	62%	.
CCCn1nnc(NC(=S)NC(=O)/C=C/c2ccc(Cl)cc2)n1	0%	-14%	?	-2%	-18%	-2%
CCCCc1ccc(NS(=O)(=O)c2cc3c4c(c2)CC(=O)N4CCC3)cc1	.	-10%	.	7%	-31%	-29%[59 µM]
Cc1cccc(-c2nnc(SCc3nc4ccccc4[nH]3)n2Cc2ccco2)c1	-10%	-31%	-4	17%	-22%	50µM*
COc1ccc(Cn2c(=O)[nH]c3cc(C(=O)NCCCN4CCCCCC4)ccc3c2=O)cc1	-14%	-24%	-22	1%	14µM*	56µM*
CCN(CC)c1cccc(OC2=NS(=O)(=O)c3ccccc32)c1	3.4µM*	56µM*	-10	-21%	63µM*	16µM*
CSc1nsc(NC(=O)OCc2ccc(Cl)cc2)n1	-3%	8%	-8	61%	-2%	.
C#CCOCCOCCOCCNc1nc(N2CCOCC2)nc(N2CCN(C(=O)[C@H]([C@@H](C)CC)n3cc(CCCN=C(N)N)nn3)CC2)n1	6%	-36%	-2	33%	-12%	50µM*
O=c1c2c3nc4ccccc4nc3n(Cc3ccccc3)c2ncn1Cc1ccco1	-27%	50µM*	-68*	12%	-30%	?
COc1ccc(-c2noc(-c3ccc(NCCc4ccccc4)c([N+](=O)[O-])c3)n2)cc1	.	7%	.	37%	0%	?
O=C(NCc1ccc(Cl)cc1)c1cccnc1	24µM*	19%	-13	-2%	-5%[11.4 µM]	21%
COC(=O)C1=C(C)NC(C)=C(C(=O)OC)C1c1ccc(-c2cc(Cl)ccc2Cl)o1	-10%	-5%	17	53%	-12%	18µM*
Cc1ccc2c(c1)c1c(c(=O)n(Cc3ccccc3)c(=O)n1Cc1ccccc1F)n2C	.	-4%	.	47%	10%	?
CCN1CCN(C(=O)Nc2cccc3ccccc23)CC1	-4%	?	.	21%	-1%	40µM*
CCC(=O)Nc1ccc2c(c1)ncn2-c1ccccc1	-3%	-2%	.	26%	-1%	-17%[59 µM]
O=C(NC1CC1)c1ccc2nc([C@@H]3O[C@H](CO)[C@H](O)[C@H](O)[C@H]3O)[nH]c2c1	-19%	.	3	.	.	.
COc1ccc(CNc2ncnc3cc(OC)c(OC)cc23)cc1OC	-5%	-18%	-5	13%	-18%	45µM*
CNC(=O)/C(C#N)=C/c1ccc(OCCOc2ccccc2)cc1	-2%	9%	-1	49%	4%	.
CCN1/C(=C/c2ccc3cc(C)ccc3[n+]2CC)Sc2cc(C)ccc21	5%	40µM*	-19	-32%	?	22µM*

Source: PubChem
